Measured values published in PubChem BioAssay AID1159580 (chemical genetic matrix, 2015).
About 2,000 (36%) of roughly 5,500 compounds were called active. About 18% were inconclusive and are not listed. No stated cut-off is given here; in the data, active means normalized growth mostly below about 0.91 (no sharp cut-off); inconclusive means no clear call, values can overlap the other calls; inactive means mostly above about 0.92. The list shows a part of the results.

Experiment: chemical genetic growth profiling, strain panel (AID 1159580);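 further: tested at 20 µM; growth read once vehicle control cultures reached saturation at 30 °C; 1 = growth at the plate median or of vehicle wells; lower values mean less growth of the strain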
Conditions: S. cerevisiae deletion strains, growth OD
[1] = locus YAL013W, strain DEP1, active compounds read low
[2] = locus YBR229C, strain ROT2, active compounds read low
[3] = locus YDL101C, strain DUN1, active compounds read low
[4] = locus YDR150W, strain NUM1, active compounds read low
[5] = locus YEL061C, strain CIN8, active compounds read low
[6] = locus YGR078C, strain PAC10, active compounds read low
[7] = locus YHR030C, strain SLT2, active compounds read low
[8] = locus YHR087W, strain rtc3, active compounds read low
[9] = locus YJR043C, strain POL32, active compounds read low
[10] = locus YJR075W, strain HOC1, active compounds read low
[11] = locus YLR039C, strain RIC1, active compounds read low
[12] = locus YLR058C, strain SHM2 (second series), active compounds read low
[13] = locus YLR085C, strain ARP6, active compounds read low
[14] = locus YLR262C, strain YPT6, active compounds read low
[15] = locus YML094W, strain GIM5, active compounds read low
[16] = locus YMR219W, strain ESC1, active compounds read low
[17] = locus YMR263W, strain SAP30, active compounds read low
[18] = locus YMR307W, strain GAS1, active compounds read low
[19] = locus YNL153C, strain GIM3, active compounds read low
[20] = locus YNL298W, strain CLA4 (second series), active compounds read low
[21] = locus YNL322C, strain KRE1, active compounds read low
[22] = locus YNR030W, strain Alg12, active compounds read low
[23] = locus YPL055C, strain LGE1, active compounds read low
[24] = locus YPL241C, strain CIN2, active compounds read low
[25] = locus YPR135W, strain CTF4, active compounds read low

Measured: normalized growth

COc1ccccc1N1CCN(C(=O)C(C)Nc2ccccn2)CC1 (stereo not given)
active: [24] 1.24 [resistant]
inactive: [1] 0.994 | [2] 1 | [3] 0.985 | [4] 0.986 | [5] 1.01 | [6] 0.986 | [7] 0.952 | [8] 1.01 | locus YJL187C, strain SWE1, active compounds read low 0.994 | [9] 1 | [10] 1.02 | [11] 0.997 | [12] 0.996 | [13] 1.04 | [14] 0.996 | [15] 0.984 | [16] 0.999 | [17] 1.04 | [18] 1.09 | [19] 1.02 | [20] 0.997 | [21] 0.999 | [22] 1 | [23] 1.01 | [25] 1

O=C(Nc1ccc(Cl)cc1)N1CCN(c2ncccc2C(F)(F)F)CC1
inactive: [1] 0.996 | [2] 0.979 | [3] 0.956 | locus YDL134C, strain PPH21, active compounds read low 0.955 | [4] 0.978 | [5] 0.976 | [6] 0.939 | [7] 0.713 | [8] 0.939 | [9] 0.97 | [10] 0.908 | [11] 1.04 | [12] 0.968 | [13] 0.944 | [14] 0.978 | [15] 0.957 | [16] 0.976 | [17] 0.969 | [18] 0.805 | [19] 0.946 | [20] 0.893 | [21] 0.988 | [22] 0.956 | locus YOL006C, strain TOP1, active compounds read low 0.782 | [23] 0.943 | [24] 0.92 | [25] 1.04

COc1ccccc1N1CCN(CCN(C(=O)c2ccc(I)cc2)c2ccccn2)CC1
inactive: locus YAL040C, strain CLN3, active compounds read low 0.976 | locus YCL061C, strain MRC1 (second series), active compounds read low 0.988 | locus YDR363W, strain ESC2, active compounds read low 0.943 | locus YER002W, strain NOP16, active compounds read low 1.01 | locus YGR229C, strain SMI1, active compounds read low 0.984 | locus YNL175C, strain NOP13, active compounds read low 0.983 | locus YNL197C, strain WHI3, active compounds read low 0.996 | locus YNL224C, strain SQS1, active compounds read low 0.987 | [21] 0.977 | locus YOR083W, strain WHI5 (second series), active compounds read low 0.997 | [23] 0.964 | [24] 0.995
